D2 PAM-1 – Beta-Arrestin HTS for Positive Allosteric Modulators of the Human D2 Dopamine Receptor: Potentiators. D(2) dopamine receptor (Homo sapiens), P14416. DiscoveRx D2 beta-arrestin cells, luminescence, 90 min; 100% = 57 uM dopamine signal. potentiation, % (no concentration beside the values). 360,000 tested, 0.23% active. AID 624464, 2012; in the data active means potentiation above about 50%; inconclusive means mostly about 30% to 49%
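PathHunter beta-arrestin assay in DiscoveRx D2 cells. Compounds were added with an EC20 of dopamine (50 nM final) for 90 min at 37 deg C. Luminescence was read 1 h after detection reagent, with 57 uM dopamine as the EC100 control.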
D2 antagonist – HTS Assay for Allosteric Antagonists of the Human D2 Dopamine Receptor: Primary Screen for Antagonists | D(2) dopamine receptor (Homo sapiens), P14416 | HEK293 TREx D2 cells, calcium flux, dopamine EC80 | inhibition, % at 10 µM | 340,000 tested, 2% active | AID 485344, 2010; in the data active means inhibition above about 30%; inactive means below that, where a call was filed; further: 0% is about no effect
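Dopamine at EC80 is the agonist stimulus; test compounds precede it by 180 s. Calcium flux read kinetically in a force-coupled, inducible HEK293 T-REx D2 cell line.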
D2 ag-1 – Beta-Arrestin HTS for Positive Allosteric Modulators of the Human D2 Dopamine Receptor: Agonists. D(2) dopamine receptor (Homo sapiens), P14416. DiscoveRx PathHunter D2 beta-arrestin, luminescence, 90 min; 100% = 57 uM dopamine signal. activation, % (concentration not given with the values). 360,000 tested, 0.084% active. AID 624465, 2012; in the data active means activation above about 40%; inconclusive means between about 15% and that limit
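Agonist mode: compounds alone added to overnight-plated D2 PathHunter cells for 90 min at 37 C, with 57 uM final dopamine (EC100) defining full response. Beta-arrestin recruitment detected by chemiluminescent reagent, read after 1 h at ambient temperature.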
D2 ag-2 – HTS Assay for Allosteric Agonists of the Human D2 Dopamine Receptor: Primary Screen for Agonists. D(2) dopamine receptor (Homo sapiens), P14416. HEK293 T-REx D2 cells, calcium flux agonist mode. activation, % at 2 µM. 340,000 tested, 0.53% active;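 active means activation over 3 SD above normal in the single-dose calcium agonist read, cut at about 30% in these data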; further: 0% is about no effect
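Calcium-flux readout, 1 cycle/sec over 180 s following compound pin transfer, in inducible HEK293 Trex D2 cells (force-coupled); dopamine controls included. Positive calcium responses during this window marked compounds as potential agonists.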
B2AR arrestin – qHTS assay of beta-arrestin-biased ligands of beta2-adrenergic receptor; Potency, µM (highest dose often 46.1 µM), inactives show at the top dose activation, hits mostly activators; 330,000 tested, 0.02% active; beta-arrestin recruitment to beta2AR, cell-based reporter;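 further: potency means the concentration at half of the fitted maximal effect; 0% = DMSO controls and full agonism = EC100 isoproterenol or metaproterenol; nearly all actives have a fitted effect of over 65% in size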
D2 PAM-2 – HTS Assay for Positive Allosteric Modulators of the Human D2 Dopamine Receptor: Primary Screen for Potentiators. D(2) dopamine receptor (Homo sapiens), P14416. HEK293 T-REx D2, calcium flux, EC20 dopamine potentiation. potentiation, % at 10 µM. 340,000 tested, 0.34% active. AID 485347, 2010;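 active means potentiation over 3 SD above the plate norm, cut at about 30% in these data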; further: 0% is about no effect
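Primary screen. Calcium kinetics in induced HEK293 T-REx D2 cells: compound pre-addition 180 s, EC20 dopamine, 180 s more.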
D3 arrestin ag – qHTS of D3 Dopamine Receptor Agonist: D3 Dopamine Receptor B-arrestin Agonist Confirmatory Assay. shares compounds with D2 ag-2. DiscoveRx D3 beta-arrestin cells, luminescence, 90 min. Potency, µM (top dose mostly 76.9 µM), for inactives: at the top dose activation, hits mostly activators. 2,300 tested, 4% active. AID 720506, 2013;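 further: potency means the concentration at half of the fitted maximal effect; 100% = dopamine control response; nearly all actives have a fitted effect of over 70% in size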
Target sequence (P35462 whole entry, looked up): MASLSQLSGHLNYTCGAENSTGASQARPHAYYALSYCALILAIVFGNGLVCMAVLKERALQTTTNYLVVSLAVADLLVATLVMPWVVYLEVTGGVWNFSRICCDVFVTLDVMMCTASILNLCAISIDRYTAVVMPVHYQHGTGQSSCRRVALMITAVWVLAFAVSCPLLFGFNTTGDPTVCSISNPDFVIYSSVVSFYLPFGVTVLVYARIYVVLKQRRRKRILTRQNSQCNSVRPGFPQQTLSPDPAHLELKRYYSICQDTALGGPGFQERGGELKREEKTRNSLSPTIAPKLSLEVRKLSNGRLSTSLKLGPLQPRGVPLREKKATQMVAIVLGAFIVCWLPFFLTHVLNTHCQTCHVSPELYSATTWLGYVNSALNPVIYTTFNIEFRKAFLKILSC
D2 ag-3 – qHTS of D3 Dopamine Receptor Agonist: D2 Dopamine Receptor B-arrestin Agonist Counterscreen; shares compounds with D2 ag-2; DiscoveRx PathHunter D2 beta-arrestin, luminescence, 90 min; response scale: percent relative to full dopamine signal; Potency, µM (top dose mostly 76.9 µM), inactives show top-dose activation, most hits filed as activators; 2,300 tested, 5.9% active; further: potency means the concentration at half of the fitted maximal effect; % of control where 0% means no effect; nearly all actives have a fitted effect of over 70% in size
An asterisk follows results filed as active; u = inconclusive; x = no result shown. Sampled rows, rich in hits. Any-hit rate of the full collection: about 2.4%. Unless noted, the call rests on the fitted dose curve; in most records, active means well fitted activation curve with a large enough effect; inconclusive means small, poorly fitted or top-dose-only effect; inactive means flat fitted curve, though single readings scatter.

SMILES | D2 PAM-1 | D2 antagonist | D2 ag-1 | D2 ag-2 | B2AR arrestin | D2 PAM-2 | D3 arrestin ag | D2 ag-3
Cc1nc2nc(C)c(CCC(=O)NCCCN3CCN(c4cccc(Cl)c4)CC3)c(C)n2n1 | -16 | 73* | u | 75* | 0% | -14 | 10% | u
O=C(O)CC1Sc2ccccc2NC1=O (centres undefined) | -19 | 6 | -6 | 51* | -1% | -28 | -7% | -2%
CCCCNC(=S)N(C)/N=C/c1c(F)cccc1F | -2 | 6 | 0 | 1 | -1% | 7 | x | x
CCN(CC)CCn1c(NC(=O)c2ccc(C)cc2)nc2ccccc21 | -31 | 16 | -2 | 2 | 0% | -28 | x | x
Cn1c(C=O)c(C#CC(C)(C)O)c2ccccc21 | -14 | -7 | 2 | 0 | 0% | 4 | -4% | -4%
CC1CC(C)CN(CCOc2cccc(Cl)c2Cl)C1 (centres undefined) | 16 | 86* | 41* | 88* | 0% | -27 | u | u
CCOc1ccc2nc(SCC(=O)NC3CCS(=O)(=O)C3)[nH]c2c1 (centres undefined) | 23 | -12 | -1 | 0 | 0% | -4 | x | x
O=C(NCCc1ccc(Cl)cc1)c1ccc2c(c1)N(Cc1c(F)cccc1Cl)C(=O)CS2 | x | x | x | 1 | x | -1 | x | x
Cc1cccc2sc(NC(=O)CCNC(=O)c3ccco3)nc12 | -1 | -4 | 0 | 0 | -1% | -6 | x | x
O=C(CN(c1cccc(C(F)(F)F)c1)S(=O)(=O)c1ccccc1)N1CCOCC1 | 0 | 13 | u | 1 | 0% | 4 | x | x
Cc1ccc(CC(=O)Nc2ccc(F)c([N+](=O)[O-])c2)cc1 | -13 | -3 | -3 | -1 | 0% | 16 | x | x
O=C(O)CCc1nc2ccccc2c(=O)[nH]1 | -5 | 21 | -2 | 29 | -1% | -15 | -21% | -4%
COc1ccc(CNC(=O)C2CCN(S(=O)(=O)c3ccc(F)cc3)CC2)cc1 | x | x | x | -2 | x | -20 | x | x
COc1ccc(NC(=O)CSCC(=O)Nc2ccc(S(=O)(=O)N3CCOCC3)cc2)cc1 | 0 | 4 | 2 | 0 | -1% | -4 | 1% | 4%
O=C(Cn1ncc2c([nH]c3ccccc32)c1=O)NCCCN1CCN(c2ccccc2)CC1 | -27 | 103* | u | -1 | 0% | -2 | 13% | u
COc1ccc(CN2CCN(C(=O)c3ccc(S(=O)(=O)N4CCCCCC4)cc3)CC2)cc1 | -4 | x | -1 | x | 0% | x | 6% | 14%
Clc1cccc(OCCn2cncn2)c1Cl | -5 | x | 0 | x | 0% | x | x | x
O=C(OCC(=O)c1ccc(Br)s1)c1ccc(O)cc1 | 1 | x | 8 | x | 0% | x | x | x
COC(=O)C1=C(C)N(c2ccc(S(N)(=O)=O)cc2)C(=O)C1 | 7 | -5 | 0 | 1 | 0% | -21 | x | x
Cc1nc2cc(NC(=O)c3ccc(Br)s3)ccc2s1 | -10 | 1 | -1 | 1 | 0% | 15 | x | x

Screening data (PubChem)
